This is an account of results in PubChem BioAssay.

Molecules are shown by their SMILES. Calls of active or inactive are those of the source.

For assay [1], the system named is PRMT1 (protein arginine N-methyltransferase 1). Nature of the assay: PRMT1 binders on small-molecule microarrays, primary screen, biochemical, small-molecule microarray, 635 nm fluorescence (AID 1088).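 Note: binding of Prmt1 protein to compounds spotted on small-molecule microarray slides.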 The conditions noted are these: small-molecule microarray binding, higher = more signal.
Assay [2] can be described thus: yeast growth modulation, basal conditions, primary screen, YJM789 clinical isolate, OD600, 24 h (AID 1089).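 Note: growth of clinical yeast isolate S. cerevisiae YJM 789 seeded 1000 cells per well; test concentration not given here.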 Conditions: S. cerevisiae YJM789 growth, higher = more signal, called active from +8 up or from −8 down.
The nature of assay [3]: fission yeast growth modulation, primary screen, strain 972, OD600, 24 h, no modulator (AID 1090).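 Note: basal condition with compound alone and no growth modifier present; test concentration not given here.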 Conditions: S. pombe 972 growth, higher = more signal, called active from +8 up or from −8 down.
The nature of assay [4]: S. cerevisiae growth modulation with rapamycin, primary screen, strain BY4716, OD600, 96 h (AID 1091). Note: test concentration not given here. The conditions noted are these: higher = more signal, called active from +8 up or from −8 down.
Assay [5] has as its target Torsin-1A-interacting protein 2 (Homo sapiens) (UniProt Q8NFQ8). In words: LULL1 binders on small-molecule microarray, primary screen, cell lysate, human LULL1 lysate, 635/667 nm fluorescence (AID 1092).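 Note: probe is lysate of COS7 cells overexpressing human LULL1; score merges per-feature 667 nm fluorescence with signal-to-noise.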 Conditions: hLULL1 lysate binding, 635 nm fluorescence, higher = more signal.
Assay [6] is described as follows: E. coli growth modulation, two-sided OD650, primary screen, E. coli filamentation project, strain DRC41, 24 h (AID 1093).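 Note: MC1000 strain lacking acrAB efflux and sulA so SOS filamentation is blocked; test concentration not given here.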 Conditions: OD650, 24 h, higher = more signal, called active from +8 up or from −8 down.
Assay [7] in a line: small-molecule microarray binders of probe aLefty2, primary screen, biochemical, biotinylated probe, 635/667 nm fluorescence (AID 1094).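 Note: score merges spot fluorescence near 667 nm with spot signal-to-noise ratio.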 The conditions noted are these: higher = more signal.
For assay [8], the system named is Noggin (protein binding on small-molecule microarray). In words: Noggin binders on small-molecule microarray, primary screen, biochemical, 635/667 nm fluorescence (AID 1095).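 Note: score merges 667 nm feature fluorescence with signal to noise over triplicate slides.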 Conditions: 635 nm fluorescence, higher = more signal.
In assay [9] the target is Neurogenic locus notch homolog protein 3 (Homo sapiens) (UniProt Q9UM47). In words: NOTCH3 binders on small-molecule microarray, primary screen, biochemical, 635/667 nm fluorescence (AID 1096). The conditions noted are these: NOTCH3 binding, 635 nm fluorescence, higher = more signal.
The nature of assay [10]: small-molecule microarray binders of probe aEGFR, primary screen, biochemical, biotinylated probe, 635/667 nm fluorescence (AID 1097).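 Note: probe is a biotinylated anti-EGFR antibody binding compounds printed on slides; score combines fluorescence near 667 nm and signal to noise of each spot.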 The conditions noted are these: higher = more signal.
Assay [11] deals with Plasmodium falciparum Sir2 (PF13_0152, Sir2A). In words: pfSir2 binders on small-molecule microarrays, primary screen, biochemical, small-molecule microarray, 635 nm fluorescence (AID 1098).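 Note: score merges spot fluorescence intensity with its signal-to-noise ratio.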 The conditions noted are these: small-molecule microarray binding, fluorescence 635 nm; higher = more signal.
Assay [12] is described as follows: small-molecule microarray binders of probe aDKK1, primary screen, biochemical, biotinylated probe, 635/667 nm fluorescence (AID 1099).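 Note: score merges 667nm spot fluorescence with signal to noise across triplicate slides; reference of the scale not given here.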 Conditions: higher = more signal.
A short description of assay [13]: small-molecule microarray binders of probe aCHRDL2, primary screen, biochemical, biotinylated probe, 635/667 nm fluorescence (AID 1100). The conditions noted are these: higher = more signal.
Assay [14] in a line: splicing luciferase reporter signal modulators, primary screen, spliceosome inhibition project, cell-based, HEK293, splice +/- reporter (AID 1101).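 Note: HEK293 cells carrying a splicing-competent luciferase reporter gene; test concentration not given here.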 The conditions noted are these: luminescence, 24 h, higher = more signal, called active from +8 up or from −8 down. Background: In a reporter assay the amount or activity of a reporter protein is the signal.
Assay [15] concerns the target Fibroblast growth factor 10 (Homo sapiens) (UniProt O15520). Nature of the assay: FGF10 binders on small-molecule microarrays, primary screen, biochemical, small-molecule microarray, 635 nm fluorescence (AID 1102). The conditions noted are these: FGF10 binding, fluorescence 635 nm, higher = more signal.
The test system of assay [16] is glycogen synthase kinase-3 (GSK3A per assay name; protocol says GSK3B). Nature of the assay: GSK3 binders on small-molecule microarrays, primary screen, biochemical, small-molecule microarray, 635 nm fluorescence, GSK3A (AID 1103). Note: the record names both GSK3A and GSK3B. Conditions: small-molecule microarray binding, fluorescence 635 nm; higher = more signal.
Assay [17] deals with Epidermal growth factor receptor (Homo sapiens) (UniProt P00533). In words: EGFR binders on small-molecule microarrays, primary screen, biochemical, small-molecule microarray, 635 nm fluorescence (AID 1104).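 Note: score merges 667 nm emission intensity with spot signal to noise over triplicate slides.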 The conditions noted are these: EGFR binding, higher = more signal.
For assay [18], the target named is Follistatin-related protein 3 (Homo sapiens) (UniProt O95633). Nature of the assay: FSTL3 binders on small-molecule microarrays, primary screen, biochemical, small-molecule microarray, 635 nm fluorescence (AID 1105).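 Note: score merges emission near 667 nm and signal to noise per printed spot across three slides.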 Conditions: FSTL3 binding, higher = more signal.
The target of assay [19] is Dickkopf-related protein 1 (Homo sapiens) (UniProt O94907). Nature of the assay: DKK1 binders on small-molecule microarrays, primary screen, biochemical, small-molecule microarray, 635 nm fluorescence scan (AID 1106).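 Note: score merges emission near 667 nm with signal to noise over three replicate slides.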 The conditions noted are these: DKK1 binding, higher = more signal.
Assay [20] relates to Inhibin beta A chain (activin A). In words: INHBA (activin A) binders on microarrays, primary screen, biochemical, small-molecule microarray, 635 nm fluorescence scan (AID 1107).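 Note: mouse activin A protein probed at 4.33 µg/mL on printed slides; score merges bound-protein fluorescence near 667 nm with spot signal-to-noise.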 The conditions noted are these: small-molecule microarray binding, higher = more signal.

Dickkopf-related protein 1 (Homo sapiens), sequence (O94907 whole entry, looked up): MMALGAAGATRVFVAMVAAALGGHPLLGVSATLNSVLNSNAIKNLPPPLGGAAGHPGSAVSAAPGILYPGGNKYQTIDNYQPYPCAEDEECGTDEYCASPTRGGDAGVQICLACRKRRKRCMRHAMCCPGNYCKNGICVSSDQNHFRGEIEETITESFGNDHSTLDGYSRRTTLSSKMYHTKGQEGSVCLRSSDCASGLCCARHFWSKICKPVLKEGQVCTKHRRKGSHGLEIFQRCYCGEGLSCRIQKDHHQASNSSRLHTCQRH
Neurogenic locus notch homolog protein 3 (Homo sapiens), sequence (Q9UM47 whole entry, looked up): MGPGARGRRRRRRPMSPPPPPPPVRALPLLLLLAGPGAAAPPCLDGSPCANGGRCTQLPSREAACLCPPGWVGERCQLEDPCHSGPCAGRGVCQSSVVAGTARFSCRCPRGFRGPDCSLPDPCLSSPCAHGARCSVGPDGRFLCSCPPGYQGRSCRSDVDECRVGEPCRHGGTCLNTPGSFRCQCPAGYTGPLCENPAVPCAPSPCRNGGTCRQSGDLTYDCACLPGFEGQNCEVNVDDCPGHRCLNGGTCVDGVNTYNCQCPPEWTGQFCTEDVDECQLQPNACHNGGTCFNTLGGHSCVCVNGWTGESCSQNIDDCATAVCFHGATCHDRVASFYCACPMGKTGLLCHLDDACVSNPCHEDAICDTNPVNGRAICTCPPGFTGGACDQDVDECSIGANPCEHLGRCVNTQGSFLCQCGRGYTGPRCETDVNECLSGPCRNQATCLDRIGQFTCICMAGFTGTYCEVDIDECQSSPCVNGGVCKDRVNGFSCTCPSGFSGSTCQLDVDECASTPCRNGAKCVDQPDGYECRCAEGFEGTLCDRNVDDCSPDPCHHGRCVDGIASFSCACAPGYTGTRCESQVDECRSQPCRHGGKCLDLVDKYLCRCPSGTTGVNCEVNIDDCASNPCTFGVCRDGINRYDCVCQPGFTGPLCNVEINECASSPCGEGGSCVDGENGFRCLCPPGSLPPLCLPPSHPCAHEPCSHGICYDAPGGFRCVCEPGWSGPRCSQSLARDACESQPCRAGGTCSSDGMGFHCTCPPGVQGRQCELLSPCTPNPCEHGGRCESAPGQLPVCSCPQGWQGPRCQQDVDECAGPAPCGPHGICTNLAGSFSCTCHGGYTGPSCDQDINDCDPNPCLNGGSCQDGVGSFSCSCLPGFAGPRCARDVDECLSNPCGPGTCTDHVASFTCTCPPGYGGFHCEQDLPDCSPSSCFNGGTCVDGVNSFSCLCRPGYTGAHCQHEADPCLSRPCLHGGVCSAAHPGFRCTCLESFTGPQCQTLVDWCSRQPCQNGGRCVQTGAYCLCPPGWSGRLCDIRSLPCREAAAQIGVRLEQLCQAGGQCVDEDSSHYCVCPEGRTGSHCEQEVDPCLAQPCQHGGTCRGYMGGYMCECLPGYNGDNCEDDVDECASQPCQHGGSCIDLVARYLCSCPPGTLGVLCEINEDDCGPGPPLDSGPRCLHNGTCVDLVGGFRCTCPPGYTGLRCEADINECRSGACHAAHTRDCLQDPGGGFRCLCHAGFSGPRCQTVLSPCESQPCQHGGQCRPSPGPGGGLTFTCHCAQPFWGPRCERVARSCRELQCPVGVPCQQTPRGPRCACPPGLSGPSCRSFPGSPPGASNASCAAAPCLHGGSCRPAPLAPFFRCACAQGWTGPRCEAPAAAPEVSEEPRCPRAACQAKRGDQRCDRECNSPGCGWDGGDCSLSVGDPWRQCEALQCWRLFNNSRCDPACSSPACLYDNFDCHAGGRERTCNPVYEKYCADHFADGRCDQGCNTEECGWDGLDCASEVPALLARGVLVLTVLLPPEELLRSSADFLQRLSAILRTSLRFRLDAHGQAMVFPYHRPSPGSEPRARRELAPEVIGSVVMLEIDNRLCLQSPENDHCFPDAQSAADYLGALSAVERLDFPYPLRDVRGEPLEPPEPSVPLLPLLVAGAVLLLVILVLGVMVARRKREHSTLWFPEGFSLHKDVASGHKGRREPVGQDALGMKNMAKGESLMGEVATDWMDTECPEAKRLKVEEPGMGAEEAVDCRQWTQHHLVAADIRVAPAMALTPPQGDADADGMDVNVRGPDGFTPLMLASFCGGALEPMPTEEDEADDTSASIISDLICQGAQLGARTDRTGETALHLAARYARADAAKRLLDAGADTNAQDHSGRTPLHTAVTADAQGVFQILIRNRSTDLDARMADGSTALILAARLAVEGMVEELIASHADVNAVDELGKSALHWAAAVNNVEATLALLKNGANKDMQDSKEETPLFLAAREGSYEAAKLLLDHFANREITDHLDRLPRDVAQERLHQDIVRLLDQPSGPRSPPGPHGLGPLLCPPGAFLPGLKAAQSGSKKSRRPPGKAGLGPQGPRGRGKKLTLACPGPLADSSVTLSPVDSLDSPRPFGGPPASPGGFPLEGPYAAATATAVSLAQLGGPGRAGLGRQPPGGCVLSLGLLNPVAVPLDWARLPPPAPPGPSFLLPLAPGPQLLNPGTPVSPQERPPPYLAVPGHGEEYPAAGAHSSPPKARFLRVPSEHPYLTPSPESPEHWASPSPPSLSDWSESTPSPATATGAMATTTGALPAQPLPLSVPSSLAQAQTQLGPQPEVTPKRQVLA
Epidermal growth factor receptor (Homo sapiens), sequence (P00533 whole entry, looked up): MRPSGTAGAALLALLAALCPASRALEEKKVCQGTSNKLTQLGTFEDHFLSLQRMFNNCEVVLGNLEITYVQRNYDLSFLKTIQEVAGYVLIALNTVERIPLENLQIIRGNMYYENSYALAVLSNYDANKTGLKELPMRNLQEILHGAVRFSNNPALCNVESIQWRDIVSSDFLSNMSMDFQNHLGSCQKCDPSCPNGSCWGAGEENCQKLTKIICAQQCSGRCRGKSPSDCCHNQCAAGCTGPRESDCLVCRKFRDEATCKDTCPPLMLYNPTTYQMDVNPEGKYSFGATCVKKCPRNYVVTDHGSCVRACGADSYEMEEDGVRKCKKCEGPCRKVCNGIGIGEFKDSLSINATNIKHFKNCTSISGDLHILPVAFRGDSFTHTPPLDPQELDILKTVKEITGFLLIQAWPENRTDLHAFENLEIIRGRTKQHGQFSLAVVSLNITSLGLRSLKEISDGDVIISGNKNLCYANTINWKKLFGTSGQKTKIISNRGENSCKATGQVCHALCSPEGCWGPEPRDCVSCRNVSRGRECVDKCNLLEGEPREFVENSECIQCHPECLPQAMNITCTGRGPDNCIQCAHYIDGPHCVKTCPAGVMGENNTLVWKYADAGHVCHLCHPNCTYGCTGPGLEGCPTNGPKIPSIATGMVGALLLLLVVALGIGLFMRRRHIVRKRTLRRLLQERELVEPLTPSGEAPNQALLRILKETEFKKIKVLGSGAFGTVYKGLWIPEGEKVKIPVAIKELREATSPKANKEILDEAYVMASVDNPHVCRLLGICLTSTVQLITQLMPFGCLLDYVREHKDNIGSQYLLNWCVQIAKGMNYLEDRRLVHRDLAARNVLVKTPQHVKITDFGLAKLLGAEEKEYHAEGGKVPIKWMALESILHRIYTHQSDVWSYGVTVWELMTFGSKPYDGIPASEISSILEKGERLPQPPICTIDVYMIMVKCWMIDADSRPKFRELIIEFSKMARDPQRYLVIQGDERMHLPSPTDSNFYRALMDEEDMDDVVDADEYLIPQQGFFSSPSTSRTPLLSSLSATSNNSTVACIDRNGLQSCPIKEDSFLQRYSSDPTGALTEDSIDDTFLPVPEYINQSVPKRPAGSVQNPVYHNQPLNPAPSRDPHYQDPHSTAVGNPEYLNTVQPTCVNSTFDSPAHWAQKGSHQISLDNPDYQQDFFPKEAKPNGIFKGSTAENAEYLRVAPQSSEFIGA
Torsin-1A-interacting protein 2 (Homo sapiens), sequence (Q8NFQ8 whole entry, looked up): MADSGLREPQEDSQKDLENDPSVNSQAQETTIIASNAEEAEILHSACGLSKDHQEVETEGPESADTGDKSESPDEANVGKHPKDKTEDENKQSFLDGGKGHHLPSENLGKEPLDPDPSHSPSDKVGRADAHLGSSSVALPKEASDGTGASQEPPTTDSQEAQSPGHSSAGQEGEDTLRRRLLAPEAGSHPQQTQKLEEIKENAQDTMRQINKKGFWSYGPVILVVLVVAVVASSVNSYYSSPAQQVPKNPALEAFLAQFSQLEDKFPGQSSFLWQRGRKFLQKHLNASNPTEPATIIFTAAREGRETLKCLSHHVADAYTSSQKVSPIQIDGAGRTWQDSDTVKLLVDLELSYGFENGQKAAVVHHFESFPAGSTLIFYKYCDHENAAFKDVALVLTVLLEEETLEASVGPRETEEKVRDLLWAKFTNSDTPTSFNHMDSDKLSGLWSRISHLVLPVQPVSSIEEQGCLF
Follistatin-related protein 3 (Homo sapiens), sequence (O95633 whole entry, looked up): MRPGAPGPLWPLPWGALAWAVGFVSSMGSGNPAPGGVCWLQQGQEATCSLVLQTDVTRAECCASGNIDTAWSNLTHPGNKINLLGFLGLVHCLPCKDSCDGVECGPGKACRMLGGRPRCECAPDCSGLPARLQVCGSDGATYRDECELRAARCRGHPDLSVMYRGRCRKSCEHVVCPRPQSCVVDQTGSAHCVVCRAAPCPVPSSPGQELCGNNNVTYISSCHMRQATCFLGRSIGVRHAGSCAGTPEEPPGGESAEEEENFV
Fibroblast growth factor 10 (Homo sapiens), sequence (O15520 whole entry, looked up): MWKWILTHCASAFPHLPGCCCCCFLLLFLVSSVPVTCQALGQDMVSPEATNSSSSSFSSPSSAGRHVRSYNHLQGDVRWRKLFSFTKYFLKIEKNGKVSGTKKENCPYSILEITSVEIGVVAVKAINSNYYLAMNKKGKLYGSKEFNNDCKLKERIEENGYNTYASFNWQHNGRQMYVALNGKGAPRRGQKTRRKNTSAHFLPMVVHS

As to `COCCOC(=O)N1C(=O)[C@@]2(c3cc(C#CC4(O)CCCCCC4)ccc31)[C@H](c1ccccc1OCCO)N1[C@H](c3ccccc3)[C@H](c3ccccc3)OC(=O)[C@H]1[C@@H]2C(N)=O`, the composite z-score is 1.54 in assay [1]; 2.24 in [5]; -0.102 in assay [7]; 1.06 in [8]; 1.05 in [9]; 0.0254 in assay [10]. Also, the composite z-score is 0.651 in assay [11]; 0.255 in [12]; 0.0813 in [13]; 0.804 in [15]; 1.28 in assay [16]; 0.442 in assay [17]. Besides, the composite z-score is 1.14 in assay [18], 1.06 in [19] and -0.132 in assay [20]. Besides, the z-score in assay [2] was 1.74 (inactive); in assay [3], 0.699 (inactive); in [4], 5.17 (inactive); in assay [6], -0.175 (inactive); in assay [14], -0.349 (inactive).

`C#CCNC(=O)[C@H](Cc1ccccc1)NC(=O)[C@@H](N=[N+]=[N-])C(C)C`: the composite z-score was 0.911 in assay [1]; 1.57 in assay [5]; -0.116 in assay [7]; 0.434 in assay [8]; 0.5 in [9]; -0.071 in assay [10]. Moreover, the composite z-score in assay [11] is 0.435; in assay [12], -0.218; in [13] it was -0.503; in [15], 0.18; in assay [16] it was 0.596; in [17] it was 0.398. Moreover, the composite z-score in [18] stood at 0.335; in assay [19], 0.654; in [20] it was 0.554. In addition, the z-score in [2] was -0.611 (inactive); in assay [3] it was 0.139 (inactive); in assay [4] it was -0.229 (inactive); in assay [6] it was 0.35 (inactive); in assay [14], 0.177 (inactive).

For `O=C1OCC=C[C@H]2OC34C=CCN(c5ccc(Cl)cc5)C(=O)[C@H]3N(CCCCCO)C(=O)[C@@H]4[C@@H]12` (stereo not given in full), the composite z-score in [1] is -0.449; in [5] it was 2.58; in assay [7] it was -0.117; in assay [8], -1.64; in assay [9], -0.68; in assay [10] it was -0.208. The composite z-score in assay [11] was 0.311; in [12], -0.204; in assay [13], 0.822; in [15], -1.23; in assay [16] it was -1.26; in assay [17], -1.44. The results for the composite z-score in [18], in [19] and in assay [20] were -1.51, -1.22 and -0.262, respectively. The z-score is -0.984 (inactive) in assay [2]; -1.03 (inactive) in [3]; -0.497 (inactive) in assay [4]; 1 (inactive) in assay [6]; -0.784 (inactive) in assay [14].

As for `CC(C)(C)OC(=O)CC[C@@]1(C(=O)O)N=C(c2ccc(OCCCO)cc2)O[C@@H]1c1ccccc1CN=[N+]=[N-]`, the composite z-score was 1.29 in [1]; 2.84 in [5]; 0.36 in assay [7]; -0.195 in assay [8]; 0.44 in assay [9]; 0.272 in assay [10]. Moreover, the composite z-score in assay [11] is 1.16; in assay [12], 1; in assay [13] it was 0.602; in assay [15], 0.0038; in [16], 0.396; in [17] it was -0.207. The figures for the composite z-score in assay [18], in assay [19] and in assay [20] were -0.43, -0.689 and 1.08, respectively. The z-score in assay [2] is 0.947 (inactive); in assay [3], 0.642 (inactive); in [4], 0.0515 (inactive); in assay [6], 0.882 (inactive); in [14], -0.326 (inactive).

Consider `[N-]=[N+]=NCc1ccccc1C[C@@]1(C(=O)N2CCCCC2)N=C(c2ccc(OCCCO)cc2)O[C@@H]1c1ccccc1N=[N+]=[N-]`, for which the composite z-score was 0.422 in [1]; 1.73 in [5]; -0.0591 in [7]; 0.244 in assay [8]; 0.923 in assay [9]; 0.0923 in assay [10]. In addition, the composite z-score was found to be 0.679 in assay [11]; 0.885 in assay [12]; 0.689 in assay [13]; 0.128 in assay [15]; 0.293 in assay [16]; 0.13 in assay [17]. The composite z-score is -0.16 in assay [18], -0.276 in assay [19] and 1.19 in [20]. In addition, the z-score in [2] is -0.64 (inactive); in assay [3], 0.832 (inactive); in assay [4] it was 4.02 (inactive); in assay [6] it was 1.17 (inactive); in assay [14], -0.428 (inactive).
